Some of the results follow. Activity calls are given as the source filed them. The call rests on the fitted dose curve.
Biological target: DNA polymerase beta (Homo sapiens) (UniProt P06746)
Experiment: Inhibitors of DNA Polymerase Beta: Hit validation
Details: Pol beta primer extension/strand displacement, fluorescence kinetic
From the text: The base excision repair system in human cells is a target for therapeutic modulation of the response to irradiation treatment and DNA-damaging drugs. A key enzyme in this system is the bi-functional DNA polymerase known as DNA polymerase Beta (Pol Beta). The following is a homogeneous kinetic assay to study the primer extension and strand-displacement reaction catalyzed by pol beta.
A stepwise description of the 1536-well assay is shown in next Table. Three microliters of reagents (buffer in column 3 and 4 as negative control and 10 nM Pol beta in columns 1, 2, and 5-48) was dispensed into 1,536-well black solid-bottomed plate. Compounds (23 nL) were transferred via Kalypsys pin tool equipped with 1536-pin array (10 nL slotted pins, V&P Scientific, San Diego, CA). The plates were incubated for 15 min at room temperature, and 1 uL substrate (50 nM final concentration) were added to start the reaction and immediately read at 0 min read on Viewlux reader. The plate were further incubated for 10 min at room temperature, and then read on Viewlux again. Throughout the screen, reagent bottle and all liquid lines were chilled and made light-tight to minimize reagent degradation. All screening operations were performed on a fully integrated robotic system (Kalypsys, San Diego, CA) containing one RX-130 and two RX-90 anthropomorphic robotic arms (Staubli, Duncan, SC). Library plates were screened starting from the lowest and proceeding to the highest concentration, and a double-dipping step of the highest concentration was required to access higher concentrations of compounds. Vehicle-only plates, with DMSO being pin-transferred to the entire column 5-48 compound area, were inserted uniformly at the beginning and the end of each library in order to monitor for and record any shifts in the background, which can be affected by reagent dispensers or loss in enzyme activity overtime. Screening data were corrected, normalized, and concentration-effect relationships were derived by using publicly-available curve fitting algorithms developed in-house (http://ncgc.nih.gov/pub/openhts). A four parameter Hill equation was fitted to the concentration-response data by minimizing the residual error between the modeled and observed responses.
Potency means the concentration at half of the fitted maximal effect.

Potency, active:
COc1ccc(Cc2nnc(NC(=O)Cc3cccs3)s2)cc1 6.31 µM
Cc1c(CCC(=O)O)c(=O)oc2c(C)c(OCc3ccccc3Cl)ccc12 12.6 µM
Cc1ccc2nc(-c3ccncc3)cc(C(=O)Nc3ccc(OC(F)F)cc3)c2c1 35.5 µM
Cc1c(CC(=O)N2CCN(C(=O)C3COc4ccccc4O3)CC2)c(=O)oc2c(O)c(O)ccc12 (configuration not stated) 2.24 µM
Cc1ccc(C(=O)Oc2coc(CSc3nnc(NC(=O)c4cccs4)s3)cc2=O)cc1C 31.6 µM
COc1cc([C@H](Cc2ccccc2)NC(C)=O)oc(=O)c1 28.2 µM
O=C(Nc1ccc(S(=O)(=O)Nc2nccs2)cc1)c1cc(-c2ccncc2)nc2ccccc12 25.1 µM

— PubChem BioAssay AID540280 (National Center for Advancing Translational Sciences (NCATS), 2011)
